Among the data in PubChem BioAssay (Tox21) are Potency and outcome values, retold here.

Records with an inconclusive call do not appear. The source made the active and inactive calls. Unless noted, calls follow the shape of the dose curve; as a rule, active = well fitted curve in the direction sought with a large enough effect in the repeat runs; inconclusive = weak or mixed curves; inactive = no such curve, though single readings can be large; an effect the other way counts as inactive or inconclusive.

Experiment [1] concerns the target Estrogen receptor beta (Homo sapiens) (UniProt Q92731). The experiment is described as follows: qHTS assay to identify small molecule antagonists of the estrogen receptor beta (ER-beta) signaling pathway (AID 1259378; active = well fitted inhibition curve with a large enough effect in the signal ratio in the repeat runs, not every such curve was filed as active; the % refers to the signal ratio). Summed up:
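Antagonist mode: compounds added to beta-lactamase reporter HEK293T ER-beta-UAS cells stimulated with E2 (1nM final), 16 hr at 37C. LiveBLAzer B/G FRET substrate, 2 hours room temperature, fluorescence read-out.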

Experiment [2] is described as follows: qHTS assay to identify small molecule agonists of the androgen receptor (AR) signaling pathway in the presence of an antagonist - cell viability counter screen (AID 1259379). Also: nearly all actives have a fitted effect of over 25% in size. Also: potency is read from the fitted curve at half-maximal effect. The procedure, abridged: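 In MDA-kb2 cells (human breast carcinoma, MMTV-luciferase), compounds at 15 concentrations plus 3.0uM nilutamide; 16 hr, 37C, 0% CO2; CellTiter-Fluor fluorescence read for viability.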

Experiment [3] is described as follows: qHTS assay to identify small molecule agonists of the estrogen receptor beta (ER-beta) signaling pathway - cell viability counter screen (AID 1259380). Also: nearly all actives have a fitted effect of over 30% in size. Also: potency is read from the fitted curve at half-maximal effect. The procedure, abridged: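 Viability of ER-beta-UAS-bla HEK293T cells was determined by CellTiter-Glo luminescence following 16 hr treatment with test compounds at 37C.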
Experiment [4] in a line: qHTS assay to identify small molecule antagonists of the estrogen receptor beta (ER-beta) signaling pathway - cell viability counter screen (AID 1259382). Also: nearly all actives have a fitted effect of over 55% in size. Also: potency is read from the fitted curve at half-maximal effect. Summed up: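 Tox21 10K library tested in qHTS format on ER-beta-bla HEK293T cells stimulated with 1nM E2; 16 hr treatment at 37C. Same-well CellTiter-Glo luminescence served as the cell viability measure.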
Experiment [5] is described as follows: qHTS assay to identify small molecule agonists or antagonists of the thyroid stimulating hormone receptor (TSHR) signaling pathway - wild type cell line counter screen (AID 1259384; calls by dose curve). The procedure, abridged:
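Counter screen in untransfected Hek293: compounds (15-point titration, triplicate) plus phosphodiesterase inhibitor Ro20-1724 added after 18 h plating; 30 min RT. Intracellular cAMP via competitive d2/cryptate immunoassay, 1 h incubation.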

A short description of experiment [6]: qHTS assay to identify small molecule agonists of the estrogen receptor alpha (ER-alpha) signaling pathway in the presence of an antagonist - cell viability counter screen (AID 1259386).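 Also: cells exposed to compounds for 22 h at 37 °C before the viability read; nearly all actives have a fitted effect of over 30% in size.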 Also: potency is read from the fitted curve at half-maximal effect. Summed up: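 Fluorescent CellTiter-Fluor viability signal from VM7Luc4E2 cells, with the reagent added during the final hour of a 22hr compound exposure at 37C in the presence of 10.0nM ICI-182,780.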

The target of experiment [7] is Progesterone receptor (Homo sapiens) (UniProt P06401). The experiment is described as follows: qHTS assay to identify small molecule agonists of the progesterone receptor (PR) signaling pathway (AID 1346784; calls by dose curve; also: nearly all actives have a fitted effect of over 30% in size). Summed up:
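Agonist mode, quantitative HTS format in a HEK 293T line expressing a UAS-controlled beta-lactamase reporter; 16 hr compound exposure at 37C in 2% charcoal-stripped FBS, then LiveBLAzer B/G FRET fluorescence.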

The nature of experiment [8]: qHTS assay to identify small molecule antagonists of the progesterone receptor (PR) signaling pathway - cell viability counter screen (AID 1346798). Also: series mostly up to about 92 µM; nearly all actives have a fitted effect of over 50% in size. The procedure, abridged:
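Same-well multiplex: after 16 hr at 37C with compound and R5020 stimulation, HEK293T cells carrying a UAS-bla reporter received LiveBLAzer substrate (2 hr RT), then CellTiter-Glo (30 min RT) for luminescent viability.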

Experiment [9] in a line: qHTS assay to identify small molecule antagonists of the TGF-beta/Smad signaling pathway - cell viability counter screen (AID 1346824). Also: nearly all actives have a fitted effect of over 50% in size. The procedure, abridged:
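Cytotoxicity counter-screen run in the same wells as the beta-lactamase Smad reporter read: CellTiter-Glo luminescence after 30 min at room temperature. HEK 293T SBE-bla cells had 5 hr compound exposure at 37 C with TGF-beta1 (0.25 ng/mL stock).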

Experiment [10] in a line: qHTS assay to identify small molecule agonists of the TGF-beta/Smad signaling pathway - cell viability counter screen (AID 1346829). Also: top concentration of the series differs between compounds; nearly all actives have a fitted effect of over 45% in size. The procedure, abridged: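 Same-well cytotoxicity: CellTiter-Glo added after the 2 hr room-temperature beta-lactamase substrate step, luminescence measured 30 min later; cells had 5 hr of compound at 37 C.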
The nature of experiment [11]: qHTS assay to identify small molecule agonists of the TGF-beta/Smad signaling pathway (AID 1346859; active = well fitted activation curve with a large enough effect in the signal ratio in the repeat runs, not every such curve was filed as active; the % refers to the signal ratio; also: series mostly up to about 77 µM). Summed up: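 Smad-responsive beta-lactamase reporter cells (HEK 293T) received compounds from DMSO stocks after overnight attachment, were incubated 5 hr, then treated 2 hr with FRET substrate before dual-emission fluorescence measurement (405 nm excitation).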
Experiment [12] concerns the target Thyrotropin-releasing hormone receptor (Homo sapiens) (UniProt P34981). Put plainly: qHTS assay to identify small molecule agonists of the thyrotropin-releasing hormone receptor (TRHR) signaling pathway (AID 1346891; calls by dose curve; also: potency is read from the fitted curve at half-maximal effect; as to activation: series mostly up to about 58 µM). Summed up: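 Agonist-mode calcium mobilisation screen: TRHR-transfected HEK293 cells cultured overnight (18 h), dye-loaded for 2 h at 37 °C, exposed to compounds, and monitored by fluorescence for 3 min.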

Experiment [13] is described as follows: Human pregnane X receptor (PXR) small molecule agonists, qHTS cell viability counter screen (AID 1346977). Also: nearly all actives have a fitted effect of over 50% in size. Also: potency is read from the fitted curve at half-maximal effect. The procedure, abridged:
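Measures live-cell protease fluorescence (CellTiter-Fluor) in PXR-Luc HepG2 cells treated 24hr with compounds at 37C. Cells had 5hr to attach before pin transfer of DMSO solutions.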

The target in experiment [14] is Estrogen receptor (Homo sapiens) (UniProt P03372). The experiment is described as follows: qHTS assay to identify small molecule agonists of the estrogen receptor alpha (ER-alpha) signaling pathway in the presence of an antagonist (AID 1259383; calls by dose curve; also: top concentration of the series differs between compounds; nearly all actives have a fitted effect of over 15% in size). The procedure, abridged:
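In VM7Luc4E2 cells, 4,000 per well, compounds at 15 concentrations were co-incubated 22hr at 37C with 10.0nM final ICI-182,780. Luminescence from the stably transfected 4×ERE-luciferase reporter was recorded 30min after ONE-Glo addition.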

The target in experiment [15] is Thyrotropin receptor (Homo sapiens) (UniProt P16473). The experiment is described as follows: qHTS assay to identify small molecule antagonists of the thyroid stimulating hormone receptor (TSHR) signaling pathway (AID 1259385; calls by dose curve; also: nearly all actives have a fitted effect of over 20% in size; also: potency is read from the fitted curve at half-maximal effect). Summed up:
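Antagonist mode: compound-treated TSHR-expressing HEK293 cells were stimulated with 1.5 ng/mL TSH (final) in presence of Ro20-1724 for 30 min at RT. HTRF cAMP detection after 1 h; each compound tested at 15 concentrations, triplicate.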

In experiment [16] the target is Progesterone receptor (Homo sapiens) (UniProt P06401). The experiment is described as follows: qHTS assay to identify small molecule antagonists of the progesterone receptor (PR) signaling pathway (AID 1346795; active = well fitted inhibition curve with a large enough effect in the signal ratio in the repeat runs, not every such curve was filed as active; the % refers to the signal ratio; also: potency is read from the fitted curve at half-maximal effect). The procedure, abridged:
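HEK293T PR-UAS-bla reporter cells in charcoal-stripped serum (2%) received compound after a 6 hr settling period, followed by R5020 agonist at 1 nM final; 16 hr incubation preceded the FRET substrate step and fluorescence measurement.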

The nature of experiment [17]: qHTS assay to identify small molecule agonists of the progesterone receptor (PR) signaling pathway - cell viability counter screen (AID 1346799; calls by dose curve; also: nearly all actives have a fitted effect of over 45% in size; also: potency is read from the fitted curve at half-maximal effect). The procedure, abridged:
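Counter screen for cytotoxicity: compound-treated PR-UAS-bla HEK293T cells (16 hr, 37C, 5% CO2) were assayed with CellTiter-Glo, luminescence measured after 30 min at room temperature.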

In experiment [18] the target is Thyrotropin-releasing hormone receptor (Homo sapiens) (UniProt P34981). The experiment is described as follows: qHTS assay to identify small molecule antagonists of the thyrotropin-releasing hormone receptor (TRHR) signaling pathway (AID 1346877; active = well fitted inhibition curve with a large enough effect in the repeat runs, not every such curve was filed as active; also: series mostly up to about 51 µM). Summed up:
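In this cell-based calcium flux format, HEK293 cells expressing TRHR received test compound for 5 min before the agonist TRH (1 nM final). Dye loading lasted 2 h at 37 °C.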

Sequence of Thyrotropin receptor (Homo sapiens) (P16473 whole entry, looked up): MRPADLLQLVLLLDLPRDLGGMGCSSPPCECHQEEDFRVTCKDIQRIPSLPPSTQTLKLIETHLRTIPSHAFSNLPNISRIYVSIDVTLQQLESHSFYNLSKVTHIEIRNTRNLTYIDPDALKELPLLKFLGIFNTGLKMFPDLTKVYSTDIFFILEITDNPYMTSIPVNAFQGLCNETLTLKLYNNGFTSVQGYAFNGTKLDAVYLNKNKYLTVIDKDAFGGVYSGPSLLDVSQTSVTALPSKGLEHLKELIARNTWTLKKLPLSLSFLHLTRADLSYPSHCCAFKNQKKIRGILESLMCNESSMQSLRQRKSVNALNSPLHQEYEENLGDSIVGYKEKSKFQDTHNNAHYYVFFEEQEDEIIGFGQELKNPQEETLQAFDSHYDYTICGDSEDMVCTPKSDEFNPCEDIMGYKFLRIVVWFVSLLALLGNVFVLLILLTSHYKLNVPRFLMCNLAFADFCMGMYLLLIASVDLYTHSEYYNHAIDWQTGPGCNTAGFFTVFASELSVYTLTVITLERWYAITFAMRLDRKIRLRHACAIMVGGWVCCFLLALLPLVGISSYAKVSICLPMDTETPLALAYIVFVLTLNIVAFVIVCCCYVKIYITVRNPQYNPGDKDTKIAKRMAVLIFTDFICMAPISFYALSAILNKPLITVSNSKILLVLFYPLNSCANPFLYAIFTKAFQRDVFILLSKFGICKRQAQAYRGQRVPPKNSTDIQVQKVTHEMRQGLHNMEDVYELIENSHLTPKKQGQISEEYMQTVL
Sequence of Estrogen receptor (Homo sapiens) (P03372 whole entry, looked up): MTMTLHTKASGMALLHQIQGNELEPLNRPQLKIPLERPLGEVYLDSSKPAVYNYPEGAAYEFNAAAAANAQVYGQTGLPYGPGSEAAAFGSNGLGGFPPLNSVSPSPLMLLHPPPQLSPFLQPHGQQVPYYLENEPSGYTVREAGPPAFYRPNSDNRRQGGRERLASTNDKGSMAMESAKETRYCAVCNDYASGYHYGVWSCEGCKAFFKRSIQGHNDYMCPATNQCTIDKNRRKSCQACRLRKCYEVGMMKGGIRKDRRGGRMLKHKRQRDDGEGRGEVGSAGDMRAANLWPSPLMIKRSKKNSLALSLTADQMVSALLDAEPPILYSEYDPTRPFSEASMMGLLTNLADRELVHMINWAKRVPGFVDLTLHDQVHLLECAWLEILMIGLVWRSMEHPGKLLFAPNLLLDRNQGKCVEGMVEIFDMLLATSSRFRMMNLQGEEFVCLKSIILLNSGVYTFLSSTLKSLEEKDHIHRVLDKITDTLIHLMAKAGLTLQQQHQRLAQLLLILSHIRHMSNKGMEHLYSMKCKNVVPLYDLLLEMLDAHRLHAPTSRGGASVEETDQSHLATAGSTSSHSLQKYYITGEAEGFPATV
Sequence of Progesterone receptor (Homo sapiens) (P06401 whole entry, looked up): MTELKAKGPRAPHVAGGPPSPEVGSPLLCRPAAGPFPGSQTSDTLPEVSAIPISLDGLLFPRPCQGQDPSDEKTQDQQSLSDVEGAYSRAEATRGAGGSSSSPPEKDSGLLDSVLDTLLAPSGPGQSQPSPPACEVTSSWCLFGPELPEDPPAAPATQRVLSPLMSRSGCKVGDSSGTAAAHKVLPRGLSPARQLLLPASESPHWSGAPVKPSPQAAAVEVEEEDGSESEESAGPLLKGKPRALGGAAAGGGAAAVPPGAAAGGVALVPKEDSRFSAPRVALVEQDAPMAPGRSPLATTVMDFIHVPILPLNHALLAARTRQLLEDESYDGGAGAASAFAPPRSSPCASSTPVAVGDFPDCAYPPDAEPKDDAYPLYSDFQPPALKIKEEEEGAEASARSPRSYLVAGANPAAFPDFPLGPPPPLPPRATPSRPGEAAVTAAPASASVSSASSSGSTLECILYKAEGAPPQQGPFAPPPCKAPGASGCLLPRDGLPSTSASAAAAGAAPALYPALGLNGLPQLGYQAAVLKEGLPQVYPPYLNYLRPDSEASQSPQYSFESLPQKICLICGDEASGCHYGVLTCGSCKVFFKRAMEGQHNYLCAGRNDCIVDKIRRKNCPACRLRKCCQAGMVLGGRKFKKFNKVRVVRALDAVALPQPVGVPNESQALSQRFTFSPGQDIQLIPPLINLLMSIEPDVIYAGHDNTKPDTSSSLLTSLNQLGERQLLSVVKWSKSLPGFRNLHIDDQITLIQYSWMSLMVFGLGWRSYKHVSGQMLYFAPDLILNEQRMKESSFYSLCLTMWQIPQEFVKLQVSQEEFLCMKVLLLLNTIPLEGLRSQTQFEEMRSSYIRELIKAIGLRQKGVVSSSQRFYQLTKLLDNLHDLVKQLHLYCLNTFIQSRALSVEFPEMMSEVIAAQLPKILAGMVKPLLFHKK
Sequence of Thyrotropin-releasing hormone receptor (Homo sapiens) (P34981 whole entry, looked up): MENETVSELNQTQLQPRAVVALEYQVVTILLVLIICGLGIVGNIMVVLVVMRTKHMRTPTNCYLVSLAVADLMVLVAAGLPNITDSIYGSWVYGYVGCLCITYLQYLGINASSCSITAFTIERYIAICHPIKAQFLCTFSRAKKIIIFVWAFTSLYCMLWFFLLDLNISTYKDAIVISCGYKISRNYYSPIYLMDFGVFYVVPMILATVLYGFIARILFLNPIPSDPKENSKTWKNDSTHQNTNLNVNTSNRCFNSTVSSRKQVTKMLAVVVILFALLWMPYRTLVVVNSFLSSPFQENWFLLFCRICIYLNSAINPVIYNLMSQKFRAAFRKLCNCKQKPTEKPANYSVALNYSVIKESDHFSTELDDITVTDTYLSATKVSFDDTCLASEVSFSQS
Sequence of Estrogen receptor beta (Homo sapiens) (Q92731 whole entry, looked up): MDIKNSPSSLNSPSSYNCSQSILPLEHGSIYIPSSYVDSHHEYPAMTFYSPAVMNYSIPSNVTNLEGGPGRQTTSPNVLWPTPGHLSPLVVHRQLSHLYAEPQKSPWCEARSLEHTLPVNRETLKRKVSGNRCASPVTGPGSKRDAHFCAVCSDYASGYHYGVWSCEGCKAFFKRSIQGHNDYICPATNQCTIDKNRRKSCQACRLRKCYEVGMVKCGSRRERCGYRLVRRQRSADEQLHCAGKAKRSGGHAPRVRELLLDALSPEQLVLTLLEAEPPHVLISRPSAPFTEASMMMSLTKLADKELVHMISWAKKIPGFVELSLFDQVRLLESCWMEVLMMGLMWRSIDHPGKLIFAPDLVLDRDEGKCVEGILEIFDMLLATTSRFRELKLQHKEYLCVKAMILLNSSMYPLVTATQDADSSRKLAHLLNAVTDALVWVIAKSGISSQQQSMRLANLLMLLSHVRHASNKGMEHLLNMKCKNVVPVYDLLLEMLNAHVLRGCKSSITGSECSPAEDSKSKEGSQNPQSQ

On to `C1=CC2C3C=CC(C3)C2C1` (stereo not drawn), for which the Potency entry in experiment [1], in [2], in [3], in experiment [4], in [5] and in experiment [6] was “inactive” throughout. The Potency result in experiment [7], in experiment [8], in experiment [9], in experiment [10] and in experiment [13] was “inactive” each time. In addition, in experiment [11], the outcome was inactive. Also, the Potency in experiment [12] was 34.1 µM (active).
For `CS(=O)(=O)OCCCCOS(C)(=O)=O`, the Potency entry in [2], in experiment [3], in experiment [4], in experiment [14], in experiment [5] and in experiment [15] was “inactive” throughout. The Potency result in [6], in experiment [7], in experiment [16], in [8], in experiment [17] and in experiment [10] was “inactive” throughout. Moreover, the Potency result in [18], in experiment [12] and in [13] was “inactive” throughout. In addition, the call in [11] was inactive.
`C=CCc1ccc(O)c(OC)c1`: the Potency result in experiment [2], in [3], in experiment [4], in experiment [14], in experiment [5] and in [15] was “inactive” each time. The Potency entry in experiment [6], in [7], in experiment [16], in experiment [8], in [17] and in experiment [9] was “inactive” each time. The Potency entry in experiment [10], in [18], in experiment [12] and in [13] was “inactive” in each case. Also, the compound was classed as inactive in experiment [11].
`COc1ccc2cc(S(=O)(=O)N[C@H](CC(=O)N[C@H](Cc3ccc(CN4[C@H](C)CCC[C@@H]4C)cc3)C(=O)N(C)C(C)C)c3ccc4c(c3)OCO4)ccc2c1`: the Potency in [2] is 51.6 µM (active); in experiment [3] it was 18.3 µM (active); in experiment [4], 29 µM (active); in experiment [15], 57.9 µM (active); in experiment [6], 36.5 µM (active); in [16] it was 57.9 µM (active). Besides, the figures for the Potency in [17] and in experiment [13] were 29 µM (active) and 13 µM (active), respectively. The Potency entry in experiment [14], in [5] and in [7] was “inactive” in each case.
As for `Cc1cccc(C)c1`, the Potency entry in experiment [2], in experiment [3], in [4], in experiment [14], in experiment [5] and in experiment [15] was “inactive” each time. In addition, the Potency entry in experiment [6], in experiment [7], in experiment [16], in experiment [8], in [17] and in [9] was “inactive” throughout. Further, the Potency result in experiment [10], in [18], in [12] and in [13] was “inactive” each time. In experiment [11], the call was inactive.
As to `CCOC(N)=O`, the Potency entry in [2], in [3], in experiment [4], in experiment [14], in experiment [5] and in experiment [15] was “inactive” each time. For the same compound, the Potency entry in experiment [6], in [7], in experiment [16], in experiment [8], in experiment [17] and in experiment [9] was “inactive” each time. Also, the Potency entry in experiment [10], in experiment [18], in experiment [12] and in [13] was “inactive” each time. The compound was called inactive in experiment [11].
With `Cc1ncc([N+](=O)[O-])n1C`, the Potency result in experiment [2], in experiment [3], in experiment [4], in [14], in [5] and in [15] was “inactive” throughout. Besides, the Potency entry in experiment [6], in experiment [7], in experiment [16], in [8], in experiment [17] and in [9] was “inactive” throughout. Besides, the Potency result in [10], in [18], in experiment [12] and in experiment [13] was “inactive” in each case. The call in [11] was inactive.
